Nrf2 inh: Nrf2 qHTS screen for inhibitors. A549 ARE-Fluc reporter, luciferase luminescence, 18-24 h. Potency, µM (highest dose often 46 µM), without a hit: at the top dose activity change, negative = inhibition, actives largely listed as inhibitors. 2.1% of 360,000 active. AID 504444, 2011; also: potency is read from the fitted curve at half-maximal effect; % is scaled to controls: 0 for no effect and ±100 for the full control effect; nearly all actives have a fitted effect of over 60% in size
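A549 ARE_Fluc cells, 5000/well, 5% FBS OPTI-MEM; compounds in dose-response, 18-24 h at 37 °C/5% CO2; CellTiter-Fluor viability read (Ex 405/Em 525), then BugLite luciferase luminescence = Nrf2 activity.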
Nrf2 activator: qHTS of Nrf2 Activators. AREc32 ARE-luciferase reporter (MCF7-derived line), luminescence, 24 h. Potency, µM (highest dose often 46.1 µM), for inactives: at the highest dose activation, usual class: activators. 0.31% of 410,000 active; also: potency is read from the fitted curve at half-maximal effect; % of control where 0% means no effect; nearly all actives have a fitted effect of over 65% in size
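Cells of the AREc32 ARE-luciferase line are plated in OPTI-MEM containing 5% FBS and left overnight at 37 deg C. Compounds are pinned in, incubation continues 24 hr, and firefly luciferase signal is then measured.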
A549 viability: Nrf2 qHTS screen for inhibitors: counterscreen for cytotoxicity; A549 ARE-Fluc cells, CellTiter-Fluor viability, 18-24 h; Potency, µM (series often up to 46 µM), for the others: top-dose activity change, negative = cytotoxicity, usual class: inhibitors; 0.16% of 390,000 active; also: potency is read from the fitted curve at half-maximal effect; % is scaled to controls: 0 for no effect and ±100 for the full control effect
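Cytotoxicity counterscreen: CellTiter-Fluor fluorescence was measured in A549 ARE_Fluc cells after 18-24 h of compound exposure in a concentration series. The subsequent BugLite luminescent read reports ARE-luciferase activity.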
LDHA block: qHTS assay for inhibitors of human lactate dehydrogenase | 0.15% of 480,000 active | L-lactate dehydrogenase A chain (Homo sapiens), P00338 | purified LDHA, NADH/diaphorase-resazurin fluorescence; stronger effect = lower value | activity change, % (values are at about 110 or 230 µM); in the data active = activity change below about -30%; inconclusive = mostly about -25% to -30%;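 also: plate controls were DMSO wells for no effect and wells without enzyme for full effect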
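Resorufin fluorescence (ex540/em590), read at 0 and 20 min after diaphorase/resazurin addition, reports the NADH left after a 5 min room-temperature reaction of 2 nM human LDH5 with 0.06 mM NADH and 0.2 mM pyruvate.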
12-LOX inh: Primary qHTS assay for inhibitors of human arachidonate 12S-lipoxygenase (ALOX12): Round 2; Potency, µM (series often up to 108 µM), without a hit: top-dose activity change, negative = inhibition, most hits filed as inhibitors; AID 1671190, 2021; purified 12hLO, xylenol orange hydroperoxide absorbance; 1.1% of 580,000 active; also: potency is read from the fitted curve at half-maximal effect; % is scaled to controls: 0 for no effect and ±100 for the full control effect
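Purified human 12hLO at 150 nM in 25 mM Hepes, 0.01% Triton X-100, pH 7.0, preincubated 15 min at room temperature with compound. Reaction started with 40 uM arachidonic acid, 30 min at room temperature. Hydroperoxide measured by Fe-xylenol orange, 573/405 nm absorbance ratio.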
mIDH1 inhibitor: qHTS for Inhibitors of mutant isocitrate dehydrogenase 1 (IDH1): qHTS; Isocitrate dehydrogenase [NADP] cytoplasmic (Homo sapiens), O75874; IDH1-R132H enzyme, NADPH consumption, diaphorase/resazurin fluorescence; Potency, µM (series often up to 76.6 µM), for inactives: top-dose activity change, negative = inhibition, most hits filed as inhibitors; 0.093% of 390,000 active; AID 602179, 2012; also: potency is read from the fitted curve at half-maximal effect; % is scaled to controls: 0 for no effect and ±100 for the full control effect; nearly all actives have a fitted effect of over 65% in size
Target sequence (O75874 whole entry R132H, stated change not applied): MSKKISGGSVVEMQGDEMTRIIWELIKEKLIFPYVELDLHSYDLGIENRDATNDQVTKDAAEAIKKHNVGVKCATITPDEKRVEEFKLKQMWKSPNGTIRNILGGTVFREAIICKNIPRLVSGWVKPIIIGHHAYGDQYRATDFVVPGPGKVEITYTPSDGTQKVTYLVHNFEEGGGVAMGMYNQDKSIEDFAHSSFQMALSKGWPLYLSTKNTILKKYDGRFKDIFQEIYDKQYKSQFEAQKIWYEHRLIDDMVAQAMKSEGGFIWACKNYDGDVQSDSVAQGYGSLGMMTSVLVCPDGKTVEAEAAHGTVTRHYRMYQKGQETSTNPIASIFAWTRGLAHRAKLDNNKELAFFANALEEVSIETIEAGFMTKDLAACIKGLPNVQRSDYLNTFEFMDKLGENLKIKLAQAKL
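IDH1-R132H (0.5 ug/mL) preincubated 30 min with compound, then NADPH (0.016 mM) and alpha-KG (2 mM) added; 80 min at RT, pH 7.5. Remaining NADPH coupled via diaphorase/resazurin to fluorescence (540/590 nm); concentration-response curves normalized to no-enzyme control.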
An asterisk follows results filed as active; [ ] = dose if it differs, or a comment. Only some compounds are listed: those with a hit (about 2.7% of all), similar ones and a draw of the others. Unless noted, calls follow the shape of the dose curve; as a rule, active = well fitted curve in the direction sought with a large enough effect; inconclusive = small, poorly fitted or top-dose-only effect, or another doubt; inactive = no such curve, though single readings can be large; an effect the other way counts as inactive or inconclusive.

For COCCCNc1nc2c(c(=O)[nH]c(=O)n2C)n1CCc1ccc(OC)cc1 the results were LDHA block 7 and 12-LOX inh 1%.
Cc1ccc(-n2nc3c4c(cccc4c2=O)-c2ccccc2-3)cc1 was read as Nrf2 inh inconclusive, Nrf2 activator 5%, A549 viability 16µM*, LDHA block -8, 12-LOX inh 0% and mIDH1 inhibitor 7%.
Screening Cc1cc2nc(-c3cccnc3SCC(=O)NCc3ccco3)[nH]c2cc1C returned Nrf2 inh inconclusive, Nrf2 activator 5%, A549 viability 0%[1.84 µM], LDHA block -1, 12-LOX inh inconclusive and mIDH1 inhibitor 3%.
`C/C(=N\NC(=S)NCCc1ccccc1)c1ccc(C#N)cc1` gave Nrf2 inh 18%, Nrf2 activator 0%, A549 viability -11%, LDHA block -10, 12-LOX inh 0% and mIDH1 inhibitor 0%.
CC(=O)c1ccc(OCC(=O)Nc2cccc(S(=O)(=O)N3CCCC3)c2)cc1 was read as Nrf2 inh 16µM*, Nrf2 activator 4%, A549 viability 5%, LDHA block 2, 12-LOX inh -55% and mIDH1 inhibitor 4%.
`O=C(OCc1ccccc1)N1CCC2CC1c1cc(-c3cc4ccccc4o3)ccc12` (stereo not given) gave Nrf2 activator 0%, LDHA block -33*, 12-LOX inh -2% and mIDH1 inhibitor 13%.
For Cc1ccc(C(=O)Nc2nc(-c3ccco3)c(-c3ccco3)s2)o1 the results were Nrf2 inh -7%, Nrf2 activator 1.3µM*, A549 viability -2%, LDHA block 0, 12-LOX inh inconclusive and mIDH1 inhibitor -3%.
CN(C)Cc1ccc(-c2cc3c(ccn3Cc3ccncc3)c(N3CCOCC3)n2)cc1 was read as 12-LOX inh 6%[176 µM].
Cc1nc2cc(NS(=O)(=O)c3c(C)c(C)cc(C)c3C)ccc2s1 was read as Nrf2 inh 11µM*, Nrf2 activator 0%, A549 viability inconclusive, LDHA block -4, 12-LOX inh inconclusive and mIDH1 inhibitor 10%.
`O=C(OCc1ccccc1)N1CCC2CC1c1cc(N3CCCCC3)ccc12` (stereo not given) gave Nrf2 inh inconclusive, Nrf2 activator 8%, A549 viability 10%, LDHA block -4, 12-LOX inh -29% and mIDH1 inhibitor 2%.
O=C(Nc1ccc(N2CCOCC2)cc1)c1cccc(S(=O)(=O)N2CCCCC2)c1 was read as Nrf2 inh 21µM*, Nrf2 activator 0%, A549 viability -13%, LDHA block -5, 12-LOX inh 2% and mIDH1 inhibitor 2%.
CC(C)NC(=S)N/N=C/c1c[nH]c2ccccc12 was read as Nrf2 inh 20%, Nrf2 activator 9%, A549 viability -3%, LDHA block -1, 12-LOX inh inconclusive and mIDH1 inhibitor 0%.
CCOC(=O)N1CCN(c2ccnc3cc(Cl)ccc23)CC1 was read as Nrf2 inh inconclusive, Nrf2 activator 2%, A549 viability 1%, LDHA block 7, 12-LOX inh 10% and mIDH1 inhibitor 6%.
Screening O=C1Nc2cc(Cl)c(Cl)cc2N(O)N1c1cccc(Br)c1 returned LDHA block 1 and 12-LOX inh -2%.
Screening O=C(OCc1cc(=O)oc2cc(O)ccc12)c1n[nH]c2ccccc12 returned LDHA block -2 and 12-LOX inh 25µM*.
COc1ccc(Cl)cc1NC(=O)c1ncn(-c2ccccc2)n1 was read as Nrf2 inh inconclusive, Nrf2 activator 8.9µM*, A549 viability -6%, LDHA block -11, 12-LOX inh -24% and mIDH1 inhibitor 0%.
Screening COCCN1CCCCCC(O)c2cc(C(=O)NCCc3cccnc3)ccc21 (stereo not given) returned 12-LOX inh 21%.
Cc1ccc2occ(C3CC(=O)Nc4c3c(C)nn4-c3ccc(Cl)nn3)c(=O)c2c1 (stereo not given) was read as LDHA block 6 and 12-LOX inh -29%.
Screening CN1CCCN(C(=O)Cc2ccccc2F)c2ccccc21 returned 12-LOX inh 18%.
`CC(=O)N/C(=C\c1ccccc1)C(=O)OCc1cccc(S(=O)(=O)N(C)C)c1` gave Nrf2 inh 23µM*, Nrf2 activator 2%, A549 viability -4%, LDHA block -5, 12-LOX inh -14% and mIDH1 inhibitor 5%.
O=C(Nc1nc2ccccc2n1CCN1CCOCC1)c1cn(-c2ccccc2)nc1-c1ccccc1 was read as Nrf2 inh 21µM*, Nrf2 activator 0%, A549 viability inconclusive, LDHA block -6, 12-LOX inh 493% and mIDH1 inhibitor 5%.
For CCN(CC)C(=O)c1cn(CCC#N)nc1-c1cccc(Cl)c1 the results were LDHA block 2 and 12-LOX inh -10%.
Screening N#CC1=C(S)N(c2ccccc2)C(c2ccc(-c3ccc(Cl)c(Cl)c3)o2)NC1=O (stereo not given) returned Nrf2 inh -15%, Nrf2 activator 0%, A549 viability 0%, LDHA block 0, 12-LOX inh 18µM* and mIDH1 inhibitor -7%.
COc1ccc(-c2ccc(CCC(=O)Nc3cc(Cl)ccc3OC)o2)cc1 was read as LDHA block 5 and 12-LOX inh inconclusive.
`CCN(CC(=O)Nc1ccccc1OC)C(=O)c1ccc(-c2cc(Cl)ccc2Cl)o1` gave LDHA block -4 and 12-LOX inh inconclusive.
Screening COc1cccc(C2CC(=O)Nc3n[nH]c(Nc4ccccc4)c32)c1 (stereo not given) returned LDHA block -3 and 12-LOX inh 55%.
Screening O=C(Nc1nc(-c2cccs2)c(C(=O)C(F)(F)F)s1)c1ccccc1 returned Nrf2 inh 21µM*, Nrf2 activator 0%, A549 viability -19%, LDHA block -8, 12-LOX inh inconclusive and mIDH1 inhibitor 3%.
Screening COc1ccccc1N1CCN(C(=O)C2c3ccccc3Oc3ccccc32)CC1 returned Nrf2 inh 11%, Nrf2 activator -1%, A549 viability inconclusive, LDHA block -5, 12-LOX inh -11% and mIDH1 inhibitor 1%.
Screening CC(C1CC1)N(Cc1ccccc1)S(=O)(=O)c1ccc(Br)cc1 (stereo not given) returned LDHA block 10 and 12-LOX inh inconclusive.
For COc1ccc(CCNC(=S)N2CCC(C(=O)c3ccc(F)cc3)CC2)cc1OC the results were Nrf2 inh 16µM*, Nrf2 activator 6%, A549 viability 1%, LDHA block -1, 12-LOX inh inconclusive and mIDH1 inhibitor -2%.
`CC(NC(=O)Cn1nc(C(=O)O)c2ccccc2c1=O)c1ccc(Cl)cc1Cl` (stereo not given) gave LDHA block 3 and 12-LOX inh inconclusive.
Screening CC(=O)N(C1CC1)C1CCOC2(CCN(C(=O)COc3ccc(C)cc3)CC2)C1 (stereo not given) returned 12-LOX inh 32%.

Screening data as filed in PubChem.
